# Measured values taken from PubChem BioAssay (NCATS).
# Inconclusive results are not listed. A call without a number means that no potency is given here. Active and inactive are the calls of the source. Calls come from the whole dose curve; as a rule, active = well fitted cell-killing curve with a large enough effect; inconclusive = small, poorly fitted or top-dose-only effect, or effect the other way; inactive = no such curve, though single readings can be large or run the other way.
# Assay: Quantitative High-Throughput drug screen in 47 multiple myeloma cell lines against the NCATS MIPE library collection: RPMI8226_ATCC cell viability assay (AID 1919871); note: nearly all actives have a fitted effect of over 30% in size
# Conditions: RPMI8226 myeloma viability, CellTiter-Glo ATP luminescence, 48 h; series mostly up to 45.8 µM
# Description: PI: Beverly A. Mock Ph.D.
# Laboratory of Cancer Biology and Genetics,
# Center for Cancer Research, National Cancer Institute,
# National Institute of Health, Bethesda, Maryland
# Drug resistance and disease progression are common in multiple myeloma (MM) patients, underscoring the need for new therapeutic combinations. […] We hypothesized that effective combinations would reduce MYC expression and enhance p16 activity. […] These preclinical data identify potentially useful drug combinations for evaluation in drug-resistant MM and reveal potential mechanisms of combined drug sensitivity.
# Described herein is the primary MIPE qHTS used to cherrypick compounds. Validated compounds were then further tested for potential synergistic activiy.
# [1] Peat TJ, Gaikwad SM, Dubois W, Gyabaah-Kessie N, Zhang S, Gorjifard S, Phyo Z, Andres M, Hughitt VK, Simpson RM, Miller MA, Girvin AT, Taylor A, Williams D, D'Antonio N, Zhang Y, Rajagopalan A, Flietner E, Wilson K, Zhang X, Shinn P, Klumpp-Thomas C, McKnight C, Itkin Z, Chen L, Kazandijian D, Zhang J, Michalowski AM, Simmons JK, Keats J, Thomas CJ, Mock BA. Drug combinations identified by high-throughput screening promote cell cycle transition and upregulate Smad pathways in myeloma. Cancer Lett. 2023 Aug 1;568:216284. doi: 10.1016/j.canlet.2023.216284. Epub 2023 Jun 24. PMID: 37356470; PMCID: PMC10408729.
# SEQUENCE No. (e.g., 1, 2, 3, etc.); […] (e.g., Cells, Incubation, Reagent, etc.); VALUE and DESCRIPTION.
# 1; Cells; 5 uL; white, solid bottom 1536-well Greiner assay plate.
# 2; Compounds; 23 nL; Kalypsis pin tool (Wako USA) equipped with a 1536-well pin head to transfer to the assay plates.
# 3; Incubation; 48 hours; 37C incubation.
# 4; Reagent;5uL; CellTiter Glo (Promega).
# 5; Detector; 425V; Luminescence; Viewlux PerkinElmer.
# NOTES (numbers refer to Sequence numbers above)
# 1. The cell-based screening methods employed in this study were like those previously published. Briefly, the corresponding myeloma cell lines were screened in 1,536-well plates with 500 cells, 5-uL per well for inhibition of cell viability (assessed by measuring ATP levels with CellTiterGlo).
# 2. NCATS MIPE 4.0 library of approved and investigational drugs were added using the Kalypsis pin tool. Wells treated with DMSO only for 100% viability and media only for 0% viability were used as controls.
# 3. The assay plates were covered and incubated for 48 hours in a 37C, 5% CO2 incubator with controlled humidity.
# 4. After 48 hours, CellTilter-GloTM luminescent substrate mix (Promega) reagent was added to the assay plate and plates we incubated for 5 min at room temperature.
# 5. Signal was measured as median relative luminescence units on a ViewLux (PerkinElmer) multiplate reader.
# [1] Heske CM, Davis MI, Baumgart JT, Wilson K, Gormally MV, Chen L, Zhang X, Ceribelli M, Duveau DY, Guha R, Ferrer M, Arnaldez FI, Ji J, Tran HL, Zhang Y, Mendoza A, Helman LJ, Thomas CJ. Matrix Screen Identifies Synergistic Combination of PARP Inhibitors and Nicotinamide Phosphoribosyltransferase (NAMPT) Inhibitors in Ewing Sarcoma. Clin Cancer Res. 2017 Dec 1;23(23):7301-7311. doi: 10.1158/1078-0432.CCR-17-1121. Epub 2017 Sep 12. PMID: 28899971; PMCID: PMC6636827.
# Potency is the fitted concentration of half-maximal effect.
row,SMILES,Potency
1,CN1[C@H]2CC(O)C[C@H]1[C@H]1O[C@H]12 (stereo not given in full),18.7 µM (active)
2,C[C@@H]1CC[C@@]2(OC1)O[C@H]1C[C@H]3[C@@H]4CC=C5C[C@@H](O[C@@H]6O[C@H](CO)[C@@H](O[C@@H]7O[C@@H](C)[C@H](O)[C@@H](O)[C@@H]7O)[C@H](O)[C@@H]6O[C@@H]6O[C@@H](C)[C@H](O)[C@@H](O)[C@@H]6O)CC[C@]5(C)[C@@H]4CC[C@]3(C)[C@@H]1[C@H]2C,2.35 µM (active)
3,COc1ccc(CC2NCCc3cc(OC)c(OC)cc32)cc1OC (stereo not given),inactive
4,C=C1C[C@H]2[C@H]3CCC(=O)[C@@]3(C)CC[C@@H]2[C@@]2(C)C=CC(=O)C=C12,18.7 µM (active)
5,CCN1C[C@]2(OC(=O)c3ccccc3NC(C)=O)CC[C@H](OC)[C@@]34[C@H]5CC6[C@@H](OC)C[C@](O)(C(C[C@@H]23)[C@@H]14)[C@@]5(O)[C@@H]6OC,inactive
6,c1ccc(CCCN2CCN(CCOC(c3ccccc3)c3ccccc3)CC2)cc1,20.9 µM (active)
7,CCCC[N+]1(C)[C@H]2CC(OC(=O)[C@H](CO)c3ccccc3)C[C@H]1[C@H]1O[C@H]12 (stereo not given in full),inactive
8,O=C(Nc1ccncc1)C(=O)c1cn(Cc2ccc(Cl)cc2)c2ccccc12,0.418 µM (active)
9,CCCN1CCO[C@@H]2c3cc(O)ccc3OC[C@@H]21,inactive
10,COc1ccc(C(=O)c2c(C)n(CCN3CCOCC3)c3cc(I)ccc23)cc1,18.7 µM (active)
11,COc1ccc2c(c[n+](C)c3c4cc5c(cc4ccc23)OCO5)c1OC,8.33 µM (active)
12,CC1=C(O)C(=O)C=C2C1=CC=C1[C@@]2(C)CC[C@@]2(C)[C@@H]3C[C@](C)(C(=O)O)CC[C@]3(C)CC[C@]12C,1.18 µM (active)
13,CC1(N2CCC(n3c([C@@H]4CCCNC4)nc4ccccc43)CC2)CCCCCCC1,20.9 µM (active)
14,CN[C@@H]1Cc2cccc3[nH]c(=O)n(c23)C1,inactive
15,CC(=CCCC1=CCC(C2=CC(=O)OC2O)OC1O)CCC1=C(C)CCCC1(C)C (stereo not given),0.0118 µM (active)
16,C[C@@]12OC(=O)[C@]1([C@@H](O)[C@@H]1C=CCCC1)NC(=O)[C@H]2CCCl,0.0296 µM (active)
17,CC(C)[C@]12O[C@@H]1[C@@H]1O[C@]13[C@]1(O[C@H]1C[C@@H]1C4=C(CC[C@@]13C)C(=O)OC4)[C@H]2O,inactive
18,CO[C@H]1CCC(O[C@H]2C[C@H]([C@]3(C)CC[C@]4(C[C@H](O)[C@@H](C)[C@@H]([C@@H](C)C=C(C)C(=O)[C@H](C)C[C@H](C)C(=O)O)O4)O3)O[C@]3(O[C@@H]([C@H]4O[C@@](O)(CO)[C@H](C)C[C@H]4C)C[C@H]3C)[C@H]2C)O[C@H]1C (stereo not given in full),0.935 µM (active)
19,CCOP(=O)(OCC)C(C)NC(=O)N(CCCl)N=O (stereo not given),inactive
20,CC=C(C)C(=O)O[C@H]1C(C)=C2[C@@H]3OC(=O)[C@@](C)(O)[C@@]3(O)[C@@H](OC(=O)CCC)C[C@](C)(OC(C)=O)[C@@H]2[C@@H]1OC(=O)CCCCCCC,0.0743 µM (active)

row,SMILES,Potency
1,C[C@@H]1O[C@@H](O[C@@H]2C=C3CC[C@@H]4[C@@H](CC[C@]5(C)[C@H](c6ccc(=O)oc6)CC[C@@]45O)[C@@]3(C)CC2)[C@H](O)[C@H](O)[C@H]1O,0.0235 µM (active)
2,O=C(N[C@H]1CN2CCC1CC2)c1ccc(Cl)cc1,inactive
3,C#C[C@]1(O)C=C[C@@H]2[C@@H]3CCC4=CC(=O)CC[C@@H]4[C@H]3CC[C@@]21CC,inactive
4,COC1=C[C@@H]2[C@@H]3Cc4ccc(OC)c(O)c4[C@]2(CCN3C)CC1=O,inactive
5,CC(C)(C)[C@]1(O)C[C@@H]2OC(=O)C[C@@]23C(=O)O[C@@H]2OC(=O)[C@H](O)C213 (stereo not given in full),inactive
6,CC(=O)O[C@@]12CO[C@H]1C[C@H](O)[C@@]1(C)C(=O)[C@H](O)C3=C(C)[C@@H](O)C[C@@](O)([C@@H](OC(=O)c4ccccc4)[C@@H]21)C3(C)C,2.96 µM (active)
7,COCC1(CO)C(=O)C2CCN1CC2 (stereo not given),20.9 µM (active)
8,NC1CC1c1ccccc1 (stereo not given),inactive
9,C=C[C@@H]1CN2CCC1C[C@H]2[C@H](O)c1ccnc2ccccc12 (stereo not given in full),18.7 µM (active)
10,CN(C)NC(=O)CCC(=O)O,inactive
11,CC1=NN=C(c2ccc(N)cc2)c2cc3c(cc2C1)OCO3,inactive
12,N#C[C@H](O[C@@H]1O[C@H](CO[C@@H]2O[C@H](CO)[C@H](O)[C@H](O)[C@H]2O)[C@H](O)[C@H](O)[C@H]1O)c1ccccc1,23.5 µM (active)
13,CC(=Cc1csc(C)n1)[C@@H]1C[C@H]2O[C@]2(C)CCC[C@H](C)[C@@H](O)[C@@H](C)C(=O)C(C)(C)[C@@H](O)CC(=O)O1,inactive
14,Oc1ccc2c3c1O[C@H]1c4[nH]c5c(c4C[C@@]4(O)[C@@H](C2)N(CC2CC2)CC[C@]314)C[C@@]1(O)[C@H]2Cc3ccc(O)c4c3[C@@]1(CCN2CC1CC1)[C@H]5O4,inactive
15,COC(=O)[C@@H](N)CCCN=C(N)N[N+](=O)[O-],inactive
16,C[C@]12COC(=O)C[C@@H]1CC[C@@H]1[C@H]2CC[C@@]2(C)[C@H]1CC[C@]2(C)O,inactive
17,CCOC(=O)c1cncn1[C@H](C)c1ccccc1,inactive
18,c1cc2c(cc1[C@H]1OC[C@H]3[C@H]1CO[C@H]3c1ccc3c(c1)OCO3)OCO2,inactive
19,CC[C@@H](C(N)=O)N1CCCC1=O,inactive
20,CC(C)(O)C(=O)Nc1ccc([N+](=O)[O-])c(C(F)(F)F)c1,inactive
